# Reference: article PMC7819943, “Rice protein-binding microarrays: a tool to detect cis-acting elements near promoter regions in rice”
# Whole data set: some 68,000 sequences, median “fluorescence intensity (a.u.)” near 9,100, cut for the highest 2% near 16,000. This is one part of a sample in which the highest values are shown more often than they occur.
# Target: OsWRKY34 (Oryza sativa, UniProt Q0JBA9 1-250)
# Assay: protein-binding microarray (RPBM); PBS, 2% BSA, 51.3 ng/ul salmon testes DNA, 50 uM zinc acetate, 200 nM TF, 25 C, 1 h; high values mean tight binding
# Details: protein: recombinant; tags: N-terminal polyhistidine and DsRed monomer fusion (pET32a); label: CyDye5-dUTP incorporated in the synthesized complementary strand; 3' TTTTT single-stranded linker to array surface; dsDNA, one strand shown
# Method in brief: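 The binding signal is fluorescence intensity per feature, in arbitrary units, read on an Axon 4000B scanner. Polyhistidine- and DsRed-tagged transcription factors (N-terminal fusions) from E. coli BL21-CodonPlus were purified on Ni–NTA and applied at 200 nM for 1 h at 25 °C to a double-stranded, BSA-blocked custom Agilent array in buffer with 50 µM zinc acetate.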
# OsWRKY34, sequence (Q0JBA9 entry or part of it): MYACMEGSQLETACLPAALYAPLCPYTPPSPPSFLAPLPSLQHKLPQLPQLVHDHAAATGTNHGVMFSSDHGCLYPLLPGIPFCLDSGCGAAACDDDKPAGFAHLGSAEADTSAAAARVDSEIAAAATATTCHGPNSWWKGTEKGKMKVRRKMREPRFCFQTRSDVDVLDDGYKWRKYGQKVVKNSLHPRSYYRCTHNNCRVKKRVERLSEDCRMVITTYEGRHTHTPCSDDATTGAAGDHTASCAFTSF
row,Sequence,binding signal
1,TATTTCTCTCGCCACAATCTCTGGCGGCGCCACAATCTTACGGAGTCACCTAGTGCAG,8850 fluorescence intensity (a.u.)
2,AGTAGTCTCCGTCTTCGTCCTCTTCCTTCTTGTTTAATAACGGAGTCACCTAGTGCAG,8930 fluorescence intensity (a.u.)
3,GTCTCCATTGCACCCACGTTGGATCCGCCCTTGCACATGGCGGAGTCACCTAGTGCAG,8470 fluorescence intensity (a.u.)
4,GGTTATTTATTTTTATTGGTTTCCCCATTACTGTTGACAGCGGAGTCACCTAGTGCAG,8360 fluorescence intensity (a.u.)
5,AGCGCGCGCAGCTTTGCAGGCGTGGTCGGGGTCGTTGTGCCGGAGTCACCTAGTGCAG,9700 fluorescence intensity (a.u.)
6,AGACAAACTCTGGTTTCCGTGTCCAACGTTTGACCGTTCGCGGAGTCACCTAGTGCAG,11300 fluorescence intensity (a.u.)
7,CTGCTGTGTTGCACATTTTTCTGCTCTGTATACCTATAATCGGAGTCACCTAGTGCAG,12200 fluorescence intensity (a.u.)
8,GCGGGCAGTGGGCGCGAGATCTCATCCGAGTGGGTGGGCGCGGAGTCACCTAGTGCAG,8060 fluorescence intensity (a.u.)
9,CTGAAGATTGGATCTAAACTTTGTATCTAAACACAGCCATCGGAGTCACCTAGTGCAG,64300 fluorescence intensity (a.u.)
10,TAAAGTCAAACTGTTTTTTTAAGTTTGACCAAGCTTTTGACGGAGTCACCTAGTGCAG,10400 fluorescence intensity (a.u.)
11,TTGGTGACTAAGCAGCTAGCTCATATTCCGTTTCAGCTTCCGGAGTCACCTAGTGCAG,9770 fluorescence intensity (a.u.)
12,GTGGCGACTGTTATCCCTAATTTTGCGGACTTGCTCTGATCGGAGTCACCTAGTGCAG,9800 fluorescence intensity (a.u.)
13,TTATGGGTATGTCACCAGGGGTTTAATCTTTCATTTTCAACGGAGTCACCTAGTGCAG,12300 fluorescence intensity (a.u.)
14,TCCACGTTCACTTATCAGCCCCAACGTCTTAGCTTCCGATCGGAGTCACCTAGTGCAG,9260 fluorescence intensity (a.u.)
15,TAGTATATACATGGGTGTTTGGGAGAGAGGGGCTAAACTTCGGAGTCACCTAGTGCAG,9540 fluorescence intensity (a.u.)
16,AGAGATGGTAGTGGTAAAGCGGAGGAGGGGTGGGGTGTTGCGGAGTCACCTAGTGCAG,16700 fluorescence intensity (a.u.)
17,AAAAGGCGTTTGCTTGTTTTTGCTGTGGGTTAATTCGCCTCGGAGTCACCTAGTGCAG,8090 fluorescence intensity (a.u.)
18,TTTTTTTCTCCTTTCCTTCTTCTCTCTCTCTCTTTTTTTTCGGAGTCACCTAGTGCAG,8870 fluorescence intensity (a.u.)
19,AAATCTGTAGCCCGCTGCTTTTCTCTCTCCTTATTTATCTCGGAGTCACCTAGTGCAG,11200 fluorescence intensity (a.u.)
20,TTCACTTTCACCTCGCCGTCTTGGTTGTCTTGCCGTCTTTCGGAGTCACCTAGTGCAG,20200 fluorescence intensity (a.u.)
21,GGGCGGGCGGGCTCGAGGTTGTGGTGGGGCGTGTGGCAGGCGGAGTCACCTAGTGCAG,18200 fluorescence intensity (a.u.)
22,ACGAATGGTCAAACATGTGAGGAAAAGTCAACGGCGTCATCGGAGTCACCTAGTGCAG,13400 fluorescence intensity (a.u.)
23,ATATCTCATACTATCTCTCTTCCGTCGTTCCGTGTTGGCCCGGAGTCACCTAGTGCAG,10900 fluorescence intensity (a.u.)

row,Sequence,binding signal
1,CCGGTCCTTCACCCACTTCAGCTTCACGTTCACCAGCGTCCGGAGTCACCTAGTGCAG,10200 fluorescence intensity (a.u.)
2,CAACCTCTTGCTAACTTTCCTTTGAGTCTATCTCTCTCATCGGAGTCACCTAGTGCAG,10700 fluorescence intensity (a.u.)
3,AAAAAGTCAACGGCGTCAAACATTTAGGGATGGAGGGAGTCGGAGTCACCTAGTGCAG,8190 fluorescence intensity (a.u.)
4,ACTGTCGTGCCACAGTGGACGTGTGCGGCAGGTGAAGCACCGGAGTCACCTAGTGCAG,49100 fluorescence intensity (a.u.)
5,TTTACAATGGTATCTATGTGTTGTTTTTGTGTGTGTGTGTCGGAGTCACCTAGTGCAG,10100 fluorescence intensity (a.u.)
6,CTCACTTGCATCTTTCCAATATCTTAGTCATTCATTAATACGGAGTCACCTAGTGCAG,8520 fluorescence intensity (a.u.)
7,GTTTCATCTTCTTGTGGGCTTTTCTGGTGAACTCAATTCACGGAGTCACCTAGTGCAG,8250 fluorescence intensity (a.u.)
8,CTAACCTGGACCGTCCATCCGCGCGAAGTTTTCTCCACCGCGGAGTCACCTAGTGCAG,9060 fluorescence intensity (a.u.)
9,GCCACGAGTTCCACGGCCGCGGCGTCGTCGTCGTCGTCGTCGGAGTCACCTAGTGCAG,8090 fluorescence intensity (a.u.)
10,CACCCAAGCCAAGCCCACGACCCGCACCGCAACACGCACACGGAGTCACCTAGTGCAG,8520 fluorescence intensity (a.u.)
11,GACTTTTTAGCACATTTTTGACCGTTCATCTTATTCAAAACGGAGTCACCTAGTGCAG,8780 fluorescence intensity (a.u.)
12,TTTCATCAATTGCCTCTTGTATCAGCTACTATGCAATATACGGAGTCACCTAGTGCAG,8850 fluorescence intensity (a.u.)
13,CGTCGAGTATCTGTATCTCTAAGCATTTCTTGTTGACTTTCGGAGTCACCTAGTGCAG,10600 fluorescence intensity (a.u.)
14,AGATATACCGTTGTTGCATTTCACCTTAAAATATTTCCAACGGAGTCACCTAGTGCAG,8550 fluorescence intensity (a.u.)
15,CATCGTTGAACTTTATCGTGCCCTTCACACCATTCCGTCGCGGAGTCACCTAGTGCAG,8130 fluorescence intensity (a.u.)
16,TTTTTTGTCGGACTTTTTTCTTCATTTTTTACCTCTTTTGCGGAGTCACCTAGTGCAG,16900 fluorescence intensity (a.u.)
17,CGAGTGACGAGGTCTTGGGTTGGGGTAGGGGTGGGATGAGCGGAGTCACCTAGTGCAG,19900 fluorescence intensity (a.u.)
18,ATGGTCAAACATGTGCTAAAAAGTCAACGGTGTCAAACATCGGAGTCACCTAGTGCAG,17700 fluorescence intensity (a.u.)
19,GGGGTGTTTGGTTGAGGGGTGGGTGGGATGGATTGGTCCTCGGAGTCACCTAGTGCAG,32300 fluorescence intensity (a.u.)
20,GTGCCTGTTTGCTTCAGTGATGCTGGTGGTGGTTGCCTAACGGAGTCACCTAGTGCAG,9460 fluorescence intensity (a.u.)
21,TCAAAACGGCCCACTCGCCGCCCGCCACGTGTCCGACCCGCGGAGTCACCTAGTGCAG,8920 fluorescence intensity (a.u.)
22,TTCATATTTTCACCGTTTGGGTAGAGTGGTGGTGGGGTGTCGGAGTCACCTAGTGCAG,10400 fluorescence intensity (a.u.)
